# Data as given in ChEMBL document CHEMBL3988442, “University of Dundee, Small-Polar-MMV Screening Library” (2021).
# The campaign covered roughly 69,000 compounds. About 1,000 (1.4%) showed an effect of 50% or more. This is one part of a sample in which strong results are shown more often than they occur.
# Test system: Leishmania donovani
# Assay: Leishmania intramacrophage assay
# Format: functional, organism-based
# Design: scale not given: in the data most compounds retested in dose-response had high values
structure (smiles),measurement,setting,value
OCC1(NCc2cnc(-c3ccccn3)s2)CCOCC1,Percent Effect,"30.3 µM, […]",-4.185%
CNC(=O)NCC(=O)N(C)C(c1ccc(Cl)cc1)c1cccnc1 (stereo unspecified),Percent Effect,"30.3 µM, […]",-0.8032%
CN(Cc1cncnc1)[C@H]1CN(C(=O)c2ccc[nH]2)[C@@H]2CCCO[C@@H]21,Percent Effect,"30.3 µM, […]",13.74%
CCCc1n[nH]c(C2CN(C(=O)CCCn3cccn3)CCO2)n1 (stereo unspecified),Percent Effect,"30 µM, 30.03 µM",8.129%
CCCc1n[nH]c(C2CN(C(=O)CCCn3ccnc3C)CCO2)n1 (stereo unspecified),Percent Effect,"30.3 µM, […]",52.76%
CCCc1n[nH]c(C2CN(C(=O)CCCn3ccnc3)CCO2)n1 (stereo unspecified),Percent Effect,"30.3 µM, […]",48.09%
CCCC(=O)NCC(=O)Nc1cc(F)ccc1SCC(F)F,Percent Effect,"30.3 µM, […]",-46.76%
CN(C)C(=O)CN1C[C@@H]2CC[C@H](C1)N(C(=O)CCCn1cncn1)C2,Percent Effect,"30.3 µM, […]",3.091%
CC(C)(C)n1nnnc1CN(Cc1ccccc1)Cc1ccc(Cl)cc1,Percent Effect,"30.3 µM, […]",73.63%
CC(C)(C)n1nnnc1CN(Cc1ccccc1)Cc1ccccc1Cl,Percent Effect,"30.3 µM, […]",-43.37%
CC(C)(C)n1nnnc1CN(CCc1ccccc1)Cc1ccccc1,Percent Effect,"30.3 µM, […]",46.18%
CCC(CNC(=O)c1ccccc1OC)N1CCc2ccccc2C1 (stereo unspecified),Percent Effect,"30.3 µM, […]",6.323%
CC(C)OCCCNC(=O)CS(=O)(=O)Cc1ccc(Cl)cc1,Percent Effect,30 µM,-19.7%
CCC(=O)N1CCCN(Cn2nc(C)c(Br)c2C)CC1,Percent Effect,"30.3 µM, […]",-2.566%
COCC(=O)N1CCN(Cn2nc(C)c(Br)c2C)CC1,Percent Effect,"30.3 µM, […]",52.22%
COC(=O)N1CCCN(Cn2nc(C)c(Br)c2C)CC1,Percent Effect,"30.3 µM, […]",-25.9%
Cc1ccn(Cc2nc(C(C)OCC(C)C)no2)c(=O)c1 (stereo unspecified),Percent Effect,"30.3 µM, […]",4.888%
Cc1[nH]ccc1C(=O)N1CCC2(CC1)c1nc[nH]c1CCN2CC(C)C,Percent Effect,"30.3 µM, […]",14.63%
CCN1CCC(CC(=O)NCC(O)c2cccc(OC)c2)CC1 (stereo unspecified),Percent Effect,"30.3 µM, […]",23.15%
CN1CCC(NCC(O)c2cccc(OCc3ccccc3)c2)CC1 (stereo unspecified),Percent Effect,"30.3 µM, […]",100.4%
c1ccc(COc2cccc(CNC3CCc4ncnn4C3)c2)cc1 (stereo unspecified),Percent Effect,30 µM,-0.9201%
COc1cccc(C(O)CNC(=O)CC2CCCCC2)c1 (stereo unspecified),Percent Effect,"30.3 µM, […]",-1.709%
OC(CNC1CCSCC1)c1cccc(OCc2ccccc2)c1 (stereo unspecified),Percent Effect,"30.3 µM, […]",77.88%
OC(CNC1CCOCC1)c1cccc(OCc2ccccc2)c1 (stereo unspecified),Percent Effect,"30.3 µM, […]",10.21%
CN(Cc1cnn(C)c1)C(=O)Cc1ccc2c(c1)OCCO2,Percent Effect,"30.3 µM, […]",1.956%
COCCCN(C)C1CCCN(Cc2noc(C)n2)C1 (stereo unspecified),Percent Effect,"30 µM, 30.03 µM",26.31%
Cc1nc(CN(C)C2CCN(Cc3cccc4c3OCCO4)C2)no1 (stereo unspecified),Percent Effect,30 µM,6.673%
Cn1ccnc1CCNC(=O)NCCC1CCCCO1 (stereo unspecified),Percent Effect,"30.3 µM, […]",11.89%
O=C(C1CCOC1)N1C[C@H]2CN(c3ccccc3)C(=O)[C@H]2C1 (stereo partly specified),Percent Effect,"30.3 µM, […]",6.072%
CCc1ncncc1C(=O)NCCN1CCC(C)CC1,Percent Effect,"30 µM, 30.03 µM",18.33%
Cc1ncncc1C(=O)NCCN1CCC(C)CC1,Percent Effect,"30.3 µM, […]",57.89%
CC1CCN(CCNC(=O)c2cncnc2C(C)C)CC1,Percent Effect,"30 µM, 30.03 µM",11.52%
Cn1cnnc1C1CCCN(C(=O)NCCOc2ccccc2)C1 (stereo unspecified),Percent Effect,"30 µM, 30.03 µM",2.584%
CCc1nc(C2CCCN2C(=O)CCc2cscn2)no1 (stereo unspecified),Percent Effect,30 µM,-30.43%
CCN(Cc1cccc(Cl)c1)Cc1ncc(C(C)(C)C)o1,Percent Effect,"30.3 µM, […]",12.9%
Cc1cccc(CN(Cc2ccccn2)Cc2ncc(C(C)(C)C)o2)c1,Percent Effect,"30.3 µM, […]",68.09%
Cc1cccc(CN(Cc2ccccn2)S(=O)(=O)N(C)C)c1,Percent Effect,"30.3 µM, […]",9.457%
Cc1ccc(F)c(C(=O)N2C[C@@H](C(=O)O)[C@H](c3ccncc3)C2)c1Cl,Percent Effect,"30.3 µM, […]",16.35%
O=S1(=O)CCC(c2nc(-c3cccc(Br)c3)no2)C1 (stereo unspecified),Percent Effect,"30.3 µM, […]",2.793%
COCCN(Cc1cnn(C)c1)Cc1ccc(C)o1,Percent Effect,"30.3 µM, […]",22%
COCCN(Cc1cnn(C)c1)CC1CCOC1 (stereo unspecified),Percent Effect,"30.3 µM, […]",-5.95%
COCCN(Cc1cnn(C)c1)CC1CCN(C(C)C)CC1,Percent Effect,"30.3 µM, […]",53.86%
c1ccc2c(N3CCCC3Cn3cccn3)ncnc2c1 (stereo unspecified),Percent Effect,"30 µM, 30.03 µM",38.82%
Cc1nccn1CC1CCCN1S(=O)(=O)Cc1ccccc1F (stereo unspecified),Percent Effect,"30 µM, 30.03 µM",17.08%
COCc1noc(-c2cc(Cl)c3c(c2)OCO3)n1,Percent Effect,"30.3 µM, […]",-15.75%
O=C(CCn1c(=O)oc2ccccc21)NCC(O)c1ccc(F)c(F)c1 (stereo unspecified),Percent Effect,"30.3 µM, […]",41.71%
O=C(CCn1c(=O)oc2ccccc21)NCC(O)c1ccc(Cl)cc1 (stereo unspecified),Percent Effect,"30.3 µM, […]",46.94%
O=C(CCn1c(=O)oc2ccccc21)NCC(O)c1ccccc1 (stereo unspecified),Percent Effect,"30.3 µM, […]",50.97%
OC1=C2C(=Nc3n[nH]c(O)c3C2c2ccccc2Cl)CCC1 (stereo unspecified),Percent Effect,"30.3 µM, […]",11.34%
CN(C)c1cncc(C2CCN(CCO)CC2)n1,Percent Effect,"30 µM, 30.03 µM",34.76%
CCC(=O)N1Cc2nccn2CC(CN(C)Cc2cccnc2)C1.O=C(O)C(F)(F)F.O=C(O)C(F)(F)F (stereo unspecified),Percent Effect,"30 µM, 30.03 µM",14.09%
